Experimental data taken from article PMC7862700, “An all-to-all approach to the identification of sequence-specific readers for epigenetic DNA modifications on cytosine”.

Columns and labels:
Experiment in all cases: DAPPL (digital affinity profiling via proximity ligation, sequencing); 10 mM Tris-HCl pH 7.5, 50 mM NaCl, 1 mM DTT, 4% glycerol, room temperature, 30 min; GST-TFs on glutathione beads, 16-mer random dsDNA library, 0.1% formaldehyde crosslink after washing; high values mean tight binding
Conditions in all cases: protein: recombinant; tags: N-terminal GST; dsDNA, one strand shown
ERG = molecular target: T1, ERG (Homo sapiens, UniProt P11308 1-479)
T1 sequence: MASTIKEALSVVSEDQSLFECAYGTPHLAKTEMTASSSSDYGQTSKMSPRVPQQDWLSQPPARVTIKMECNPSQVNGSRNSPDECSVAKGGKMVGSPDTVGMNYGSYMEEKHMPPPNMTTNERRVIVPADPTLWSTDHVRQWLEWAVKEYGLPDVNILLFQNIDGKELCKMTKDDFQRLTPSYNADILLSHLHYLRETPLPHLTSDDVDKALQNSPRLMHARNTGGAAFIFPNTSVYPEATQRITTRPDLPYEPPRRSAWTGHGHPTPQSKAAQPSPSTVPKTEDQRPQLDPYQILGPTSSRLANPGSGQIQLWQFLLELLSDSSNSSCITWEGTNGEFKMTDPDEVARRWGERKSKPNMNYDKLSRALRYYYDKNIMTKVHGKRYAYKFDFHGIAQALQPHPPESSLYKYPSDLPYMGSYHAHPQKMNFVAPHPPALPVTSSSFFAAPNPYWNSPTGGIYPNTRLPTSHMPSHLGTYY
How it was run: (§1)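 Sequencing on an Illumina NextSeq500 followed washing, crosslinking with 0.1% formaldehyde, proximity ligation (BsaI/T4 ligase, 1 h, 37 °C) and PCR amplification of pools that had been incubated for 30 min at room temperature with 200 nmole of a random double-stranded 16-mer DNA library in Tris/NaCl/DTT/glycerol buffer. Each pool held DNA-barcoded human transcription factors, expressed in yeast as GST fusions and captured on glutathione beads, plus a tag-only sample. Binding signal is a hexamer's read frequency for a factor divided by its frequency in the tag-only sample.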

EHF = molecular target: T2, EHF (Homo sapiens, UniProt Q9NZC4 1-300)
T2 sequence: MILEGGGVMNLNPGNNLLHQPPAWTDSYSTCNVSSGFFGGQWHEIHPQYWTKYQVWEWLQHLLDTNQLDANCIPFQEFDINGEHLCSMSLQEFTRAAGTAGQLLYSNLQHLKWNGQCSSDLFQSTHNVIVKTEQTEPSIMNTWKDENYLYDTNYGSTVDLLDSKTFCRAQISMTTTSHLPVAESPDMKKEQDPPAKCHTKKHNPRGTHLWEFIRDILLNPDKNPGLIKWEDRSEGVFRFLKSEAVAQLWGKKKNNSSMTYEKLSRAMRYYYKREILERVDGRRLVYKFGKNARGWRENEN
How it was run: as §1

SPI1 = SPI1 (Homo sapiens, UniProt P17947 1-270)
How it was run: as §1

SPIB = SPIB (Homo sapiens, UniProt Q01892 1-262)
SPIB, sequence (Q01892 whole entry): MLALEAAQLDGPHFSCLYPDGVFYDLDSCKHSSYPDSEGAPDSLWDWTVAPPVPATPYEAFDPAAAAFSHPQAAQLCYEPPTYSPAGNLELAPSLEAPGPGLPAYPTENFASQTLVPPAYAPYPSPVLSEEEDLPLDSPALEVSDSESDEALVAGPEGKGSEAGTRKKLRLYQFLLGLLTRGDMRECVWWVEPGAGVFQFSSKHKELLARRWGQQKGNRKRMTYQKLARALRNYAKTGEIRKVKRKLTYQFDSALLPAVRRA
How it was run: as §1

SPIC = molecular target: T3, SPIC (Homo sapiens, UniProt Q8N5J4 1-248)
T3 sequence: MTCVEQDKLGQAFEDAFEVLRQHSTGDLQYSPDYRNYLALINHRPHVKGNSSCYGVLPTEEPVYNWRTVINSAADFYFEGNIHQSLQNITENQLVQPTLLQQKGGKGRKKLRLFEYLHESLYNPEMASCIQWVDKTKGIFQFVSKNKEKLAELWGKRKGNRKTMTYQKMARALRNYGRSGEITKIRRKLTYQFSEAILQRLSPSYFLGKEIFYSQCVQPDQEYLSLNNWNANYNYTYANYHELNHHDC
How it was run: as §1

ELF3 = molecular target: T4, ELF3 (Homo sapiens, UniProt P78545 1-371)
T4 sequence: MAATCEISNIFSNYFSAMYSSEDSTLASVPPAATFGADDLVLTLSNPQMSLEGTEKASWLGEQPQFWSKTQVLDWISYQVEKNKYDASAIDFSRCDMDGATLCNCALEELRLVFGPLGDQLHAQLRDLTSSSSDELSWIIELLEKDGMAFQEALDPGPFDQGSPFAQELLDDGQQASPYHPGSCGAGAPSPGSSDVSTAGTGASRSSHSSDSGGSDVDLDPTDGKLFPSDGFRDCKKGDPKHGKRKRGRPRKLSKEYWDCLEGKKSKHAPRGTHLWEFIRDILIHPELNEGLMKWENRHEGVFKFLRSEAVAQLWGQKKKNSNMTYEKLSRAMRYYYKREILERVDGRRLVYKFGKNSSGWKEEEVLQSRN
How it was run: as §1

ETV7 = molecular target: T5, ETV7 (Homo sapiens, UniProt Q9Y603 1-341)
T5 sequence: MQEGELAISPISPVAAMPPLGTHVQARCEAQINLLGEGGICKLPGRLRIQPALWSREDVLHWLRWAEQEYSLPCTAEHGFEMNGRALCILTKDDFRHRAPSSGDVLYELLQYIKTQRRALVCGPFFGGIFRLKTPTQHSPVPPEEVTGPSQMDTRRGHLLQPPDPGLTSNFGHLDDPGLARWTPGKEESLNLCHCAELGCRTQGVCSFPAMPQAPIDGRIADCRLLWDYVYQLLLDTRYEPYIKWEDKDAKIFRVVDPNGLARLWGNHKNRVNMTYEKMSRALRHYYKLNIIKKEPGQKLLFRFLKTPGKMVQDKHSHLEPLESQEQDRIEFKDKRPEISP
How it was run: as §1

ELF5 = molecular target: T6, ELF5 (Homo sapiens, UniProt Q9UKW6-2 1-255)
T6 sequence: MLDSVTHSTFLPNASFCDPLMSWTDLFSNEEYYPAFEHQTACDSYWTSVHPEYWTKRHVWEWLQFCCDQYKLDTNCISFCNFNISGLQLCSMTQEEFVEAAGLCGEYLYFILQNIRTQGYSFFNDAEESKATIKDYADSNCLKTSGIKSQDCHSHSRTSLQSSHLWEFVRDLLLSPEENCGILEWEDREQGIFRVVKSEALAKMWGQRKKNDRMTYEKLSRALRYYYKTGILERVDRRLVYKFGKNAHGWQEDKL
How it was run: as §1

ETV6 = ETV6 (Homo sapiens, UniProt P41212 1-452)
ETV6, sequence (P41212 whole entry): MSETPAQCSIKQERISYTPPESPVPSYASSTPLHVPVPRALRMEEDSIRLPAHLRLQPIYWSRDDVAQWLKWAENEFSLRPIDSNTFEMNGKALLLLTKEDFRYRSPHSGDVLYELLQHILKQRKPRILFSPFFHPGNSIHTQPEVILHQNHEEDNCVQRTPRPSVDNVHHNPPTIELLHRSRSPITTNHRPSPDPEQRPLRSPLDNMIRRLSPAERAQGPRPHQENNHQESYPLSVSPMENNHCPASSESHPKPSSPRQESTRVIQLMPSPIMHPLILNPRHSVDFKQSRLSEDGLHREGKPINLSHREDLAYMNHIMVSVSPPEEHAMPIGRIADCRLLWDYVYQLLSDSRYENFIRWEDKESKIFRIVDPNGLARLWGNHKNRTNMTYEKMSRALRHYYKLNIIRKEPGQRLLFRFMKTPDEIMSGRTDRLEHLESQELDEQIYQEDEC
How it was run: as §1

ELK4 = molecular target: T7, ELK4 (Homo sapiens, UniProt P28324-2 1-405)
T7 sequence: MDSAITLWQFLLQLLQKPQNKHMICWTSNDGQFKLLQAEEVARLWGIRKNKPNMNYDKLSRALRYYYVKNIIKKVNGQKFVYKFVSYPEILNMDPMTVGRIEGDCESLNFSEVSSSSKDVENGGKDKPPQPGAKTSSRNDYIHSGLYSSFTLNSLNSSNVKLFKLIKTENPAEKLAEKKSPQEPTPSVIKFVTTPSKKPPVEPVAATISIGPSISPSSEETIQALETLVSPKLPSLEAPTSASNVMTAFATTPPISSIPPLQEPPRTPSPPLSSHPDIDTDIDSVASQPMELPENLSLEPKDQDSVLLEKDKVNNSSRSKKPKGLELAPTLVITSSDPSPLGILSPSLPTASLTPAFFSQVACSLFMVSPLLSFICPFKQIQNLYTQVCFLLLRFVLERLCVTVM
How it was run: as §1

ETV2 = molecular target: T8, ETV2 (Homo sapiens, UniProt O00321 1-342)
T8 sequence: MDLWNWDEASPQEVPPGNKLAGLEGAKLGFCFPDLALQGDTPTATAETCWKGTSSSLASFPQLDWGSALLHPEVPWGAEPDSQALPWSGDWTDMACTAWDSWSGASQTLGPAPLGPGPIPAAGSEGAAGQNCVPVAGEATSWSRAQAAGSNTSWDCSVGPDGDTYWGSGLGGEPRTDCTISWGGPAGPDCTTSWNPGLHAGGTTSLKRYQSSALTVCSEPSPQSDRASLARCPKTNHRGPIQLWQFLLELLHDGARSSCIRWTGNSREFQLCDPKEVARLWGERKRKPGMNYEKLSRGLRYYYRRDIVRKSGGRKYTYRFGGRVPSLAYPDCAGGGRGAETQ
How it was run: as §1

CRX = CRX (Homo sapiens, UniProt O43186 1-299)
CRX, sequence (O43186 whole entry): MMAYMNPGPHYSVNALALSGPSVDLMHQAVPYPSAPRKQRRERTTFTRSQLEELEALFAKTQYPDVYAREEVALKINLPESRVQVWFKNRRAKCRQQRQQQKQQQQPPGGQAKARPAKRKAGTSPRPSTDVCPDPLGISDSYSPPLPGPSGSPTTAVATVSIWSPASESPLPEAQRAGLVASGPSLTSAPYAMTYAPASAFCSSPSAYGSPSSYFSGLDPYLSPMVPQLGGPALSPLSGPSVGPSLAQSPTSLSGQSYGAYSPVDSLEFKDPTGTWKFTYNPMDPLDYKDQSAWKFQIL
How it was run: as §1

ETV3L = molecular target: T9, ETV3L (Homo sapiens, UniProt Q6ZN32 1-361)
T9 sequence: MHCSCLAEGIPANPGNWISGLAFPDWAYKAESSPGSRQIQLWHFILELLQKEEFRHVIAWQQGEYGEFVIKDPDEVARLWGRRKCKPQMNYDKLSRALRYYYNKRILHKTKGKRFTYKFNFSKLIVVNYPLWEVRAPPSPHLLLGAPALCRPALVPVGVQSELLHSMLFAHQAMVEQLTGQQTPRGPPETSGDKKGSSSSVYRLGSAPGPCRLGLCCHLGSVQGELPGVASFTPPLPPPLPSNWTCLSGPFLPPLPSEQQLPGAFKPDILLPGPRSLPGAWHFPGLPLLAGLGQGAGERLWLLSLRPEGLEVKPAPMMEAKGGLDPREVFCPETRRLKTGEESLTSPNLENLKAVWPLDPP
How it was run: as §1

AGGGAA
binding signal (ERG): 1.02 fold enrichment (6-mer frequency, TF over GST control)
binding signal (EHF): 1.04 fold enrichment (6-mer frequency, TF over GST control)
binding signal (SPI1): 1.39 fold enrichment (6-mer frequency, TF over GST control)
binding signal (SPIB): 1 fold enrichment (6-mer frequency, TF over GST control)
binding signal (SPIC): 1.01 fold enrichment (6-mer frequency, TF over GST control)
binding signal (ELF3): 1.01 fold enrichment (6-mer frequency, TF over GST control)
binding signal (ETV7): 1.06 fold enrichment (6-mer frequency, TF over GST control)
binding signal (ELF5): 1.24 fold enrichment (6-mer frequency, TF over GST control)
binding signal (ETV6): 1.03 fold enrichment (6-mer frequency, TF over GST control)

GCAGAT
binding signal (SPIB): 1.02 fold enrichment (6-mer frequency, TF over GST control)
binding signal (SPIC): 1 fold enrichment (6-mer frequency, TF over GST control)
binding signal (ELK4): 1.04 fold enrichment (6-mer frequency, TF over GST control)
binding signal (ETV2): 1.17 fold enrichment (6-mer frequency, TF over GST control)
binding signal (CRX): 1.21 fold enrichment (6-mer frequency, TF over GST control)

GCCATC
binding signal (SPIC): 1.17 fold enrichment (6-mer frequency, TF over GST control)
binding signal (ETV3L): 1.03 fold enrichment (6-mer frequency, TF over GST control)
